The source of these data is PubChem BioAssay (NCI).

The structures appear in SMILES notation. Compounds without any hit were thinned out: in the full panel of roughly 83,000, 20% have a hit.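 Growth was measured after 48 h exposure to one concentration of compound in 96-well plates. Values under 10 count as active.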 Values without a mark were called inactive. Activity calls are given as the source filed them.

Among the test systems are NCI-H23 lung; NCI-H226 lung; NCI-H322M lung; HOP-62 NSCLC; NCI-H460 lung; HOP-92 NSCLC; NCI-H522 lung; A549/ATCC NSCLC; 786-0 renal; COLO 205 colon.
What all share (assay): NCI-60 one-dose screen, 48 h (100 = growth as untreated, 0 = no growth, -100 = all killed)
Common to all, as to details: 10 µM unless noted

`COc1cc(-c2ccc(/C=N/NC(=O)c3[nH]c4ccc(Br)cc4c3-c3ccccc3)s2)cc(OC)c1OC`: the growth in the assay with NCI-H23 lung was 68.2%; in the assay with NCI-H226 lung it was 54.4%; in the assay on NCI-H322M lung, 90.2%; in the assay with HOP-62 NSCLC, 74.2%; in the assay on NCI-H460 lung, 75.7%; with HOP-92 NSCLC, 69.7%. For the same compound, the growth is 83.2% in the assay with NCI-H522 lung, 77.1% in the assay on A549/ATCC NSCLC, 58.3% in the assay with 786-0 renal and 108% in the assay on COLO 205 colon.
With `Clc1cccc(-c2ccc(OCCCN3CCN(c4ccncc4)CC3)cc2)c1`, the growth in the assay with NCI-H23 lung was 19.1%; in the assay on NCI-H226 lung it was 41.3%; with NCI-H322M lung, 53.4%; in the assay with HOP-62 NSCLC, -49.1% (active); in the assay with NCI-H460 lung it was -67.5% (active); in the assay with HOP-92 NSCLC, -1.12% (active). The growth in the assay on NCI-H522 lung is -4.23% (active); in the assay on A549/ATCC NSCLC, -11.9% (active); with 786-0 renal, -79.5% (active); with COLO 205 colon, -86.1% (active).
In the case of `O=c1c2ccccc2nc(-c2ccccc2)n1/N=C/c1ccc2ccccc2c1`, the growth in the assay on NCI-H23 lung is 68.2%; in the assay on NCI-H226 lung it was 53.3%; with NCI-H322M lung, 80.1%; in the assay on HOP-62 NSCLC, 55.7%; with NCI-H460 lung it was 8.58% (active); in the assay on HOP-92 NSCLC it was 79.7%. For the same compound, the growth is 63.1% in the assay on NCI-H522 lung, 41.8% with A549/ATCC NSCLC, 53% in the assay with 786-0 renal and 58.2% in the assay on COLO 205 colon.
`CCOC(=O)C1=C(N)N(c2ccccc2)C2=C(C(=O)CC(C)(C)C2)C1c1cccc(Cl)c1Cl` (stereo not given): the growth in the assay on NCI-H23 lung was 69.7%; with NCI-H226 lung it was 40.3%; in the assay on NCI-H322M lung, 77.8%; with HOP-62 NSCLC, 40.8%; with NCI-H460 lung, 61%; with HOP-92 NSCLC it was -0.828% (active). Besides, the growth was 74.9% in the assay on NCI-H522 lung, 60.6% in the assay on A549/ATCC NSCLC, 67.7% in the assay on 786-0 renal and 80.6% in the assay on COLO 205 colon.
With `Clc1cccc(Cl)c1/C=C/c1cc(/C=C/c2ccc(Br)cc2)c2ccccc2n1`, the growth is 98.2% with NCI-H23 lung; 93% in the assay with NCI-H226 lung; 89.7% in the assay on NCI-H322M lung; 94% with HOP-62 NSCLC; 99.5% in the assay on NCI-H460 lung; 86.2% with HOP-92 NSCLC. Moreover, the growth was 97.9% in the assay with NCI-H522 lung, 98.2% in the assay on A549/ATCC NSCLC, 92.2% with 786-0 renal and 117% with COLO 205 colon.
`O=C(COc1ccc(NC(=O)Nc2ccc(Cl)c(Cl)c2)cc1)N=Nc1c(O)[nH]c2ccccc12`: the growth in the assay with NCI-H23 lung was -43.7% (active); in the assay on NCI-H226 lung, -34.7% (active); in the assay on NCI-H322M lung, 28%; in the assay with HOP-62 NSCLC it was -53.1% (active); in the assay with NCI-H460 lung, -63.4% (active); in the assay with HOP-92 NSCLC, -41% (active). The growth in the assay on NCI-H522 lung was -42.8% (active); with A549/ATCC NSCLC, -36.3% (active); in the assay on 786-0 renal it was -71.9% (active); in the assay on COLO 205 colon it was -41.7% (active).
Regarding `C/C(=N\N=C1/C(=O)Nc2ccccc21)c1ccc2c(c1)Nc1ccccc1S2`, the growth in the assay on NCI-H23 lung is 34.8%; with NCI-H226 lung, 56.3%; in the assay on NCI-H322M lung it was 71.3%; with HOP-62 NSCLC it was 82.9%; in the assay on NCI-H460 lung it was 43.8%; with HOP-92 NSCLC it was 82.7%. Further, the growth was 43.7% with NCI-H522 lung, 66.9% in the assay on A549/ATCC NSCLC, 71.4% in the assay on 786-0 renal and 52.6% in the assay with COLO 205 colon.
As to `OCNc1ccc(-n2cnc3cc(-c4ccc(O)cc4)ccc32)cc1C(F)(F)F`, the growth in the assay on NCI-H23 lung is 27%; with NCI-H226 lung it was 51%; with NCI-H322M lung, 46.3%; in the assay with HOP-62 NSCLC, 34.9%; in the assay on NCI-H460 lung, 9.72% (active); with HOP-92 NSCLC it was 65.1%. Moreover, the growth in the assay with NCI-H522 lung is -15.7% (active); in the assay on A549/ATCC NSCLC, 22.4%; with 786-0 renal it was 22.7%; in the assay with COLO 205 colon, 43.5%.
Regarding `CC(C)Sc1nc(NCCc2c[nH]c3ccccc23)c(C#N)c(-c2ccc(F)cc2)n1`, the growth in the assay with NCI-H23 lung was 46.2%; in the assay on NCI-H226 lung it was 54.5%; in the assay with NCI-H322M lung it was 85.2%; in the assay with HOP-62 NSCLC it was 51.9%; in the assay with NCI-H460 lung, 5.26% (active); in the assay with HOP-92 NSCLC, 20.1%. In addition, the growth in the assay on NCI-H522 lung was 39.8%; in the assay on A549/ATCC NSCLC it was 51.4%; with 786-0 renal, 14.4%; in the assay on COLO 205 colon it was 28.9%.
In the case of `Cc1sc(C(NC(=O)OCCn2c([N+](=O)[O-])cnc2C)C(F)(F)Cl)nc1-c1ccc(OC(F)(F)F)cc1` (stereo not given), the growth is -92% (active) in the assay on NCI-H23 lung; -65.2% (active) in the assay with NCI-H226 lung; -92.4% (active) in the assay with NCI-H322M lung; -89.7% (active) with HOP-62 NSCLC; -29.2% (active) in the assay on NCI-H460 lung; -82% (active) in the assay on HOP-92 NSCLC. Also, the growth was -86.1% (active) with NCI-H522 lung, -81.3% (active) in the assay with A549/ATCC NSCLC, -91.3% (active) with 786-0 renal and -74.2% (active) with COLO 205 colon.
For `COc1ccc(C(=O)/C=C/c2ccc(Oc3nc(Nc4ccc(F)cc4)nc(N(C)C)n3)c(OC)c2)cc1`, the growth is 42% in the assay on NCI-H23 lung; 69.7% with NCI-H226 lung; 80.4% in the assay with NCI-H322M lung; 100% in the assay on HOP-62 NSCLC; 26.2% in the assay with NCI-H460 lung; 57.4% in the assay on HOP-92 NSCLC. Also, the growth in the assay with NCI-H522 lung was 49.7%; with A549/ATCC NSCLC, 64.7%; in the assay with 786-0 renal, 57.3%; in the assay with COLO 205 colon, 93.1%.
With `N#Cc1c(-c2cccc3ccccc23)cc(-c2cccc(OCC(=O)O)c2)[nH]c1=O`, the growth in the assay on NCI-H23 lung is 97.7%; in the assay with NCI-H226 lung, 93.6%; in the assay with NCI-H322M lung, 96.1%; in the assay on HOP-62 NSCLC, 105%; in the assay with NCI-H460 lung it was 101%; in the assay with HOP-92 NSCLC it was 98.6%. The growth in the assay with NCI-H522 lung is 97.9%; in the assay on A549/ATCC NSCLC it was 94.6%; with 786-0 renal it was 101%; in the assay on COLO 205 colon it was 106%.
`C/C(=N\Nc1ccc(S(N)(=O)=O)cc1)c1ccc(N=Nc2c(Nc3ccccc3)[nH][nH]c2=O)cc1`: the growth was 0.196% (active) in the assay with NCI-H23 lung; 42.5% in the assay on NCI-H226 lung; 9.22% (active) in the assay on NCI-H322M lung; -17.8% (active) in the assay on HOP-62 NSCLC; 8.87% (active) in the assay on NCI-H460 lung; -7.76% (active) in the assay on HOP-92 NSCLC. The growth in the assay with NCI-H522 lung was -28.8% (active); in the assay with A549/ATCC NSCLC, 75%; in the assay on 786-0 renal it was -45.3% (active); in the assay with COLO 205 colon, -10.5% (active).
For `COc1cc(OC)cc(-c2cc3ccc(N(C)C)cc3c(=O)[nH]2)c1`, the growth in the assay with NCI-H23 lung is 44.1%; in the assay with NCI-H226 lung, 23%; with NCI-H322M lung it was 52.9%; with HOP-62 NSCLC, 53%; in the assay on NCI-H460 lung, 9.42% (active); in the assay with HOP-92 NSCLC, 94.2%. For the same compound, the growth was -19.2% (active) with NCI-H522 lung, 24.4% in the assay with A549/ATCC NSCLC, 29.9% with 786-0 renal and -44.8% (active) in the assay with COLO 205 colon.
